The text below walks through data of PubChem BioAssay (Tox21).

Values without a mark were called inactive. Inconclusive results are not listed. Calls of active or inactive are those of the source. Unless noted, the call rests on the fitted dose curve; in most records, active means well fitted curve in the direction sought with a large enough effect in the repeat runs; inconclusive means weak or mixed curves; inactive means no such curve, though single readings can be large; an effect the other way counts as inactive or inconclusive.

Assay [1] in a line: qHTS assay to identify small molecule agonists of the hypoxia (HIF-1) signaling pathway - cell viability counter screen (AID 1224844; calls by dose curve; further: nearly all actives have a fitted effect of over 50% in size). The gist of the method:
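Multiplexed with the HRE beta-lactamase assay, this viability read used CellTiter-Glo luminescence (30 min, RT) on HRE-bla ME-180 cells treated 17 hrs with compounds in 0.5% dialyzed FBS medium.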
A general note: Quantitative high-throughput screening tests each substance at several concentrations.

A short description of assay [2]: qHTS assay to identify small molecule agonists of H2AX (AID 1224845; active means well fitted activation curve with a large enough effect in the signal ratio in the repeat runs, not every such curve was filed as active; the % refers to the signal ratio). Summed up: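 Wild-type CHO-K1 cells, plated overnight, exposed 3hr at 37C to 15 concentrations (0.76% DMSO final). Lysed, then HTRF anti-pH2AX (S139) cryptate and anti-H2AX-d2 antibodies, 24 hr room temperature; 665/620 nm emission read.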
Assay [3] in a line: qHTS assay to identify small molecule agonists of H2AX - cell viability counter screen (AID 1224847; calls by dose curve; further: top concentration of the series differs between compounds; nearly all actives have a fitted effect of over 30% in size). Summed up: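 For this counter screen, overnight-attached CHO-K1 cells received test compounds (15 concentrations, 0.76% DMSO final); 3 hr later at 37C, CellTiter-Glo reagent was added and luminescence recorded after 30 min at room temperature.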
Assay [4] can be described thus: qHTS RealTime-Glo MT Cell Viability Assay in HepG2 cells - 24 hour (AID 1224867). Further: nearly all actives have a fitted effect of over 50% in size. The gist of the method: (§1)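 Cells + NanoLuc/prosubstrate dispensed (600 cells/well) → 5 h at 37 C/5% CO2 → compounds in DMSO transferred → 40 h incubation at 37 C, luminescence read at 0, 8, 16, 24, 32, 40 h.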
Assay [5] in a line: qHTS RealTime-Glo MT Cell Viability Assay in HEK293 cells - 32 hour (AID 1224868). Further: top concentration of the series differs between compounds; nearly all actives have a fitted effect of over 50% in size. The gist of the method:
(§2)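 Tox21 10K qHTS, HEK293, 600 cells/well, RealTime-Glo reagent co-dispensed with cells; 5 h preincubation, compound by pintool, 37 C, luminescence at 0–40 h.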

Assay [6] can be described thus: A CellTox Green Cytotoxicity Assay to monitor cytotoxicity in HEK293 cells - 0 hour (AID 1224869). Further: nearly all actives have a fitted effect of over 50% in size. Further: potency means the concentration at half of the fitted maximal effect. Summed up: (§3)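 Seeding of HEK293 cells together with cytotoxicity dye preceded a 5 h incubation at 37 C/5% CO2. Test compounds in DMSO were then added and fluorescence monitored across 40 h.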
A short description of assay [7]: qHTS RealTime-Glo MT Cell Viability Assay in HepG2 cells - 40 hour (AID 1224870). Further: nearly all actives have a fitted effect of over 50% in size. Summed up:
(§4)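 HepG2 cells (600/well) mixed with RealTime-Glo MT reagent, settled 5 h at 37 C/5% CO2 before compound addition. Nonlytic NanoLuc luminescence from viable-cell prosubstrate reduction read repeatedly during 40 h treatment at 37 C.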

Assay [8] can be described thus: A CellTox Green Cytotoxicity Assay to monitor cytotoxicity in HEK293 cells - 40 hour (AID 1224871). Further: nearly all actives have a fitted effect of over 45% in size. Further: potency means the concentration at half of the fitted maximal effect. Summed up: as §3
Assay [9] can be described thus: qHTS RealTime-Glo MT Cell Viability Assay in HEK293 cells - 16 hour (AID 1224872). The gist of the method: as §2
A short description of assay [10]: qHTS RealTime-Glo MT Cell Viability Assay in HepG2 cells - 8 hour (AID 1224873). Further: nearly all actives have a fitted effect of over 55% in size. Summed up: as §4
Assay [11] is described as follows: qHTS RealTime-Glo MT Cell Viability Assay in HEK293 cells - 40 hour (AID 1224874). Further: nearly all actives have a fitted effect of over 50% in size. To be noted: RealTime-Glo luminescence; max response: hits give low values. The gist of the method: (§5)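 Tox21 screen in HEK293 using RealTime-Glo MT chemistry, with cells and reagent co-dispensed. Luminescence proportional to viable cell number was captured at intervals during 40 h compound exposure at 37 C.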

The nature of assay [12]: A CellTox Green Cytotoxicity Assay to monitor cytotoxicity in HEK293 cells - 24 hour (AID 1224875). Further: nearly all actives have a fitted effect of over 45% in size. Further: potency means the concentration at half of the fitted maximal effect. The gist of the method: as §3
Assay [13] can be described thus: qHTS RealTime-Glo MT Cell Viability Assay in HepG2 cells - 32 hour (AID 1224877). Further: nearly all actives have a fitted effect of over 55% in size. Summed up: as §1
A short description of assay [14]: qHTS RealTime-Glo MT Cell Viability Assay in HEK293 cells - 0 hour (AID 1224880). Further: top concentration of the series differs between compounds; nearly all actives have a fitted effect of over 45% in size. Summed up: as §5
The nature of assay [15]: A CellTox Green Cytotoxicity Assay to monitor cytotoxicity in HepG2 cells - 24 hour (AID 1224878). Further: nearly all actives have a fitted effect of over 45% in size. Further: potency means the concentration at half of the fitted maximal effect. The gist of the method:
(§6)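 Nonlytic assay: viable cells exclude the dye, so fluorescence scales with cell death. HepG2 at 600 cells/well, compounds added after 5 h, signal read across 40 h.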

A short description of assay [16]: A CellTox Green Cytotoxicity Assay to monitor cytotoxicity in HepG2 cells - 40 hour (AID 1224879). Further: nearly all actives have a fitted effect of over 40% in size. Further: potency means the concentration at half of the fitted maximal effect. Summed up:
as §6

Assay [17] in a line: A CellTox Green Cytotoxicity Assay to monitor cytotoxicity in HepG2 cells - 16 hour (AID 1224876). Further: nearly all actives have a fitted effect of over 45% in size. Further: potency means the concentration at half of the fitted maximal effect. Summed up: as §6
Assay [18] is described as follows: qHTS assay to identify small molecule agonists of the estrogen related receptor (ERR) signaling pathway from Tox21 library (AID 1224849; calls by dose curve; further: nearly all actives have a fitted effect of over 15% in size). The settings on record: ERR reporter cell line, ONE-Glo luciferase, 18 h; at 92.4 µM (top of the series) unless noted. Summed up:
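Six hours post-seeding at 37 C/5% CO2, ERR cells receive DMSO-solubilised compounds; after 18 h at 37 C, ONE-Glo reagent is applied and luminescence recorded.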
On the % scale 0 is the no-effect control and ±100 the full control effect.

Consider `c1ccc(-c2nc[nH]c2-c2ccccc2)cc1`, for which the Potency entry in assay [1], in assay [2], in assay [3], in [4], in [5] and in [6] was “inactive” each time. The Potency result in assay [7], in [8], in [9], in [10], in assay [12] and in [13] was “inactive” in each case. In addition, the Potency result in [14] was “inactive”. In addition, in assay [11], the max response is -25%.

As to `CN(C)C/C=C(/c1ccc(Br)cc1)c1cccnc1`, the Potency result in assay [1], in [2], in assay [3], in assay [4], in assay [5] and in assay [6] was “inactive” in each case. Also, the Potency result in assay [7], in [8], in [9], in assay [10], in [13] and in assay [15] was “inactive” in each case. In [16], the Potency result is “inactive”. Further, the max response in assay [11] is 2.35%.

In the case of `c1ccc(CNCc2ccccc2)cc1`, the Potency result in assay [1], in assay [2], in assay [3], in [4], in [5] and in assay [6] was “inactive” throughout. Besides, the Potency entry in assay [8], in [9], in assay [10], in assay [12], in [17] and in assay [13] was “inactive” in each case. The Potency result in [15] and in [16] was “inactive” in each case. Besides, the max response in [11] is -7.12%.

For the compound `CC(C)=CCCC(C)CC=O` (stereo not given), the Potency entry in assay [1], in assay [2], in [3], in assay [4], in assay [5] and in [6] was “inactive” in each case. Also, the Potency result in assay [7], in assay [8], in [9], in assay [10], in assay [12] and in assay [17] was “inactive” throughout. In addition, the Potency result in assay [13], in assay [15], in assay [16] and in assay [14] was “inactive” each time. For the same compound, the max response in assay [11] was -1.27%.

As to `CC(=O)NCCCS(=O)(=O)O`, the Potency result in [1], in assay [2], in assay [3], in assay [4], in [5] and in [7] was “inactive” throughout. Besides, the Potency result in assay [9], in assay [13] and in [14] was “inactive” throughout. The Potency in assay [6] is 18.9 µM (active); in [8], 16.9 µM (active); in assay [12], 16.9 µM (active); in assay [17] it was 18.9 µM (active); in assay [15] it was 18.9 µM (active); in [16], 18.9 µM (active). Also, the max response in assay [11] is 14.9%.

As for `CN(C)CC[C@@H](c1ccc(Br)cc1)c1ccccn1`, the Potency entry in [1], in assay [2], in assay [3], in [4], in assay [5] and in assay [6] was “inactive” each time. Further, the Potency entry in assay [7], in assay [8], in [9], in assay [10], in [12] and in assay [17] was “inactive” in each case. For the same compound, the Potency entry in assay [13], in [15], in assay [16] and in assay [14] was “inactive” each time. In assay [11], the max response was -14.2%.

In the case of `CC(C)c1cccc(C(C)C)c1NC(=O)NS(=O)(=O)c1cc(C(C)(C)O)co1`, the Potency entry in assay [1], in assay [2], in [3], in [4], in [5] and in assay [6] was “inactive” throughout. In addition, the Potency entry in [8], in assay [9], in assay [10], in assay [12], in assay [17] and in assay [13] was “inactive” in each case. The Potency result in assay [15] and in [16] was “inactive” throughout. The max response in assay [11] is 6.33%.

Consider `O=C(CCN1CCN2CCCC2C1)N1c2ccccc2Sc2ccc(Cl)cc21` (stereo not given), for which the activity change, negative = cytotoxicity was 1.19% [at 15.8 µM] in assay [1]; -4.72% [at 31.6 µM] in assay [3]; -4.92% [at 15.8 µM] in [4]; -13.3% [at 15.8 µM] in [9]; -6.17% [at 15.8 µM] in assay [14]. The activation (H2AX phosphorylation) in assay [2] is -2.77% [at 31.6 µM]. Further, the activity change, positive = activation in assay [18] was -13.2% [at 19 µM]. For the same compound, the activity change, negative = cytotoxic in assay [5] was -23% [at 15.8 µM]; in [7], -2.23% [at 15.8 µM]; in [13], -4.67% [at 15.8 µM]. In addition, the cytotoxicity in assay [6] was -5.19% [at 15.8 µM]; in assay [15], 14.6% [at 15.8 µM]. The results for the cytotoxicity increase in assay [8], in assay [17] and in [16] were 2.75% [at 15.8 µM], 6.02% [at 15.8 µM] and 22.2% [at 15.8 µM], respectively. In addition, in assay [10], the viability change, negative = cytotoxic is -2.56% [at 15.8 µM]. The max response in assay [11] is -21.5%.
